# Data reported in PubChem BioAssay AID1042 (National Center for Advancing Translational Sciences (NCATS), 2008).
# Records with an inconclusive call do not appear. Calls of active or inactive are those of the source.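 The calls were made as follows: active = raised CDH13 expression over DMSO controls, judged by fold change in triplicate runs, no set cutoff; inconclusive = doubtful CDH13 rise, criteria not stated; inactive = no rise, falls in expression ignored.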
# Experiment: CDH13 Derepression/Induction Secondary Assay for qHTS Assay for Epigenetic Modulators
# Settings: H358 cells, CDH13 mRNA qPCR, 72 h; hits give high values
# Excerpt: NIH Molecular Libraries Screening Centers Network [MLSCN] NIH Chemical Genomics Center [NCGC] MLSCN Grant: 1 X01 MH079860-01 Assay Provider: Elisabeth D. Martinez, University of Texas SW Medical Center NCGC Assay Overview: This secondary assay characterizes selected actives identified in the qHTS of the Locus Derepression (LDR) assay (PubChem AID 597). The LDR assay detects the derepression of a GFP reporter that is stably integrated in a region of the genome of murine c127i mammary cells that is presumably silenced. Compounds that cause derepression of the locus to express GFP are identified by enumerating GFP positive cells using a laser-scanning microplate cytometer. Selected LDR actives were assayed for the induction of CDH13 gene expression, a gene silenced by methylation of its promoter. […]
# NCGC Assay Protocol Summary Exponentially growing H358 non-small cell lung cancer cells were treated daily with fresh media containing the indicated concentrations of compounds for 72 hr. Cellular RNA was extracted, quantified, DNAse treated and reverse transcribed. The resulting cDNA was amplified in TaqMan real time quantitative PCR assays (Applied Biosystems) containing validated primers specific for CDH13 (Hs00169908.m1). […] Gene expression was measured by fold-induction over control DMSO-treated samples (36-37 average cycle time). […]
smiles,measurement,value
CN1CSC(=S)N(C)C1,fold change,1 (inactive)
